In the library only some 4% were active in any assay of this set; here they are far more common.
CF NFkB block – cystic fibrosis NF-kB activation inhibition; KKLEB NF-kB-GFP reporter, PAF-induced, GFP fluorescence overnight; inhibition, % at 5 µM; actives 0.86% (n = 360,000); AID 588850;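 active means at least 50% inhibition at 5 µM, scaled per plate between neutral and stimulator controls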;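 further: PAF is a Pseudomonas aeruginosa culture filtrate used as stimulus; plate controls were PAF-stimulated DMSO wells for no effect and unstimulated DMSO wells for full effect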
KKLEB cytotox – counter-screen for CF NF-kB inhibitors: cytotoxicity. KKLEB CF airway cells viability, ATPlite luminescence, overnight; hits give low values; cells stimulated with P. aeruginosa culture filtrate. activity change (cytotoxicity), % at 5 µM. actives 0.36% (n = 360,000). AID 602141;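 active means corrected activity change at or below -50% at 5 µM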
HIF-2a inh – blocks HIF-2a reporter activity; 786-0 RCC cells HIF-2a reporter, luciferase luminescence, overnight; inhibition, % at 18.8 µM; actives 0.72% (n = 360,000); AID 624352;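 active means inhibition of the luminescence signal of 40% or more relative to plate controls, in a single-dose primary screen at 18.75 µM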
Peg3 promoter – Peg3 promoter activity inhibition | AID 588405 | actives 1.7% (n = 360,000) | HeLa PEG-Prom luciferase reporter, luminescence, overnight | inhibition, % at 20 µM;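 active means inhibition of at least 50% at 20 µM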
TROY signal inh – TROY signaling inhibition; Q293 LMP1-TROYcd NF-kB luciferase reporter, 4 h; inhibition, % at 10 µM; actives 0.98% (n = 360,000);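 active means compounds whose plate-normalised and pattern-corrected inhibition of the luciferase reporter signal at the single screening dose is 50% or more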
TWEAK Fn14 block – TWEAK-Fn14 signaling inhibition; TWEAK-stimulated Fn14 reporter cells, luciferase luminescence, 8 h; inhibition, % at 10 µM; actives 2% (n = 360,000); AID 1159606; in the data active means inhibition above about 50%
Mdm2-MdmX confirm – confirmation of inhibitors of human Mdm2/MdmX interaction, set 2. shares compounds with HIF-2a inh. SaOS-2 split-luciferase Mdm2/MdmX complementation, luminescence. inhibition, % at 8 µM. actives 99% (n = 740). AID 504601;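 active means mean inhibition of the luminescence signal across two replicates at or above 26 percent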
HIF-2a inh conf – confirmation of HIF-2a inhibitors; 786-0 RCC cells, HIF-2a luciferase reporter luminescence, overnight; actives 56% (n = 1,800); inhibition, % at 18.8 µM; shares compounds with HIF-2a inh;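 active means mean inhibition across four replicates of at least 40 percent at the single tested concentration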
HIF-1a counter – HIF-1a inhibition counter-screen for HIF-2a hits; shares compounds with HIF-2a inh; MiaPaCa-2 HIF-1a luciferase reporter, desferoxamine, overnight; inhibition, % at 18.8 µM; actives 72% (n = 1,800);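 active means mean inhibition of the reporter signal across four replicates at the single tested dose of 50% or more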
* = called active by the depositor; x = not tested or not shown.

SMILES	CF NFkB block	KKLEB cytotox	HIF-2a inh	Peg3 promoter	TROY signal inh	TWEAK Fn14 block	HIF-2a inh conf	HIF-1a counter	others
CN1CCCC2c3ccccc3CCC21 (configuration not stated)	5.3	2.6	9.3	-1.9	10.8	-5.2	x	x
O=C(c1ccccc1)C(CN1CCCC1)c1ccccc1 (configuration not stated)	68.5*	-50.0	89.0*	104.5*	10.5	71.2*	30.9	78.8*
O=C(Nc1ccc(OC(=O)N2CCCCC2)cc1)N1CCOCC1	14.7	7.3	72.0*	16.1	85.2*	94.0*	76.2*	51.5*
CSCCC(c1nnnn1C1CCCC1)N1CCC(n2c(=O)[nH]c3ccccc32)CC1 (configuration not stated)	0.9	-4.0	-16.7	27.1	6.0	-3.3	x	x
O=[N+]([O-])c1cccc(NP(=O)(N2CC2)N2CC2)c1	-23.7	10.6	8.4	9.7	-5.2	4.9	x	x
COc1cc2c(cc1/C=C/[N+](=O)[O-])OCO2	25.9	-3.2	71.0*	109.7*	61.5*	63.7*	78.8*	98.0*
CNc1ccc2oc(C[C@H]3O[C@@]4(CC[C@H]3C)O[C@H]([C@H](C)C(=O)c3ccc[nH]3)[C@H](C)C[C@H]4C)nc2c1C(=O)O	36.2	-55.4*	86.8*	91.4*	53.4*	103.6*	x	x	Mdm2-MdmX confirm=102.5*
CS(=O)(=O)CCN1CC2CCCC(C2)C1	2.3	-9.2	7.0	-2.8	-3.5	0.0	x	x
COc1cc([N+](=O)[O-])c2nc(C)ccc2c1[N+](=O)[O-]	25.5	-22.5	-9.9	7.4	4.0	25.2	x	x
O=C1NCN(c2ccccc2)C12CCN(C(c1cccc3ccccc13)c1nnnn1C1CCCCC1)CC2 (configuration not stated)	16.3	0.0	9.2	39.0	4.8	20.6	x	x
CN(C)C(=O)O/N=C(\N)COc1ccc(C(C)(C)C)cc1	5.4	-6.1	60.0*	107.4*	-30.2	-54.5	-76.1	-45.0	Mdm2-MdmX confirm=103.0*
COc1cc([N+](=O)[O-])c2ncccc2c1[N+](=O)[O-]	27.6	-1.8	43.3*	47.6	7.6	33.2	1.0	78.3*
C=CCN(CC=C)C(=O)CCN1CC1C (configuration not stated)	24.2	3.7	7.3	-5.2	-7.5	-12.6	x	x
CC1=CC2OC3CC4OC(=O)C=CC=CC(=O)OCCC(C)C(O)C(=O)OCC2(CC1)C4(C)C31CO1 (configuration not stated)	89.5*	-19.5	75.5*	97.0*	85.0*	101.4*	71.2*	103.2*
O=c1[nH]c2ccccc2n1C1CCN(C(CCc2ccccc2)c2nnnn2Cc2ccccc2)CC1 (configuration not stated)	83.5*	-82.1*	66.6*	97.4*	71.2*	93.9*	-20.3	105.3*
CC1(C)C(C(=O)N2CCN(c3ccc(Cl)cc3)CC2)C1(C)C	11.0	-1.3	-22.3	-3.0	21.1	-0.3	x	x
CC(=O)O[C@H]1C[C@@H]2OC3C=C(C)CCC3(C)[C@@]1(C)[C@@]21CO1 (some centres not stated)	89.5*	-19.1	48.0*	96.1*	78.2*	96.9*	64.5*	102.3*
